Assay [1] in a line: NCI Yeast Anticancer Drug Screen. Data for the rad50 strain (AID 155).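 Also: 0% = growth of vehicle-only cultures of the same strain.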 Particulars: S. cerevisiae rad50 strain growth inhibition; at 50.0 µM; hits give high values. In short, it runs like this:
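Cells are treated with compound, grown, and their growth is then scored against vehicle-only cultures of the same repair-deficient yeast strain.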

Assay [2] can be described thus: NCI Yeast Anticancer Drug Screen. Data for the mec2-1 strain (AID 157). Particulars: S. cerevisiae mec2-1 strain, at 50.0 µM, hits give high values. In short, it runs like this: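 Each compound was tested on mec2-1 yeast, a strain altered in DNA damage repair or cell cycle control. Growth inhibition is reported relative to vehicle.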
A short description of assay [3]: NCI Yeast Anticancer Drug Screen. Data for the sgs1 mgt1 strain (AID 161).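 Also: 0% = growth of cultures given vehicle only.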 Particulars: S. cerevisiae sgs1 mgt1 strain, at 50.0 µM, hits give high values. In outline: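 Genetically altered yeast, compound exposure, growth inhibition relative to vehicle.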
The nature of assay [4]: NCI Yeast Anticancer Drug Screen. Data for the cln2 rad14 strain (AID 165).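 Also: 0% = growth equal to vehicle treated cultures.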 The settings on record: S. cerevisiae cln2 rad14 strain, at 50.0 µM, hits give high values. In outline: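 Test compounds were added to cln2 rad14 yeast cultures; inhibition of growth was then determined by comparison with vehicle treatment.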
Assay [5] in a line: NCI Yeast Anticancer Drug Screen. Data for the bub3 strain (AID 167). Particulars: S. cerevisiae bub3 mutant strain, at 50.0 µM, hits give high values. In outline:
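Part of a panel of yeast mutants defective in DNA damage repair or cell cycle regulation. Each strain is grown with compound, and inhibition is calculated relative to solvent-treated cultures.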

Assay [6] in a line: NCI Yeast Anticancer Drug Screen. Data for the mlh1 rad18 strain (AID 175). Particulars: S. cerevisiae mlh1 rad18 strain growth inhibition; at 50.0 µM; hits give high values. In outline: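 Inhibition values reflect reduced growth of mutant yeast versus vehicle-treated controls following compound exposure; the mutations affect DNA damage repair.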

The panel holds about 79,000 compounds, 15% with a hit somewhere; the sample as a whole holds those more often. A number with no mark means an inactive call. The source made the active and inactive calls. Rule as the data show it: active = growth inhibition above about 70%; inactive = the rest.

As to `CCCC(SCCO)C(CC)CSCCO` (stereo not given), the growth inhibition in assay [1] was -16.8%; in assay [2] it was -9.55%; in assay [3], 2.65%; in assay [4], -14.5%; in assay [5], 13.1%; in assay [6], 5.7%.
Regarding `CC(C)=CC1C(COCc2cc3c(cc2Br)OCO3)C1(C)C` (stereo not given), the growth inhibition in assay [1] was -12.3%; in assay [2], -9.45%; in assay [3], 3%; in assay [4], -34.2%; in assay [5] it was -7.05%; in assay [6], -3.95%.
As to `CNC(=O)NC1NC(=O)N(C)C1=O` (stereo not given), the growth inhibition in assay [1] was 0.3%; in assay [2], -12.7%; in assay [3], -0.4%; in assay [4] it was -14.6%; in assay [5] it was -0.45%; in assay [6], -12.7%.
As for `COc1cc(C)cc2c1C(=O)C(Br)=CC2=O`, the growth inhibition in assay [1] was 91.2% (active); in assay [2] it was 92.3% (active); in assay [3], 91.9% (active); in assay [4], 91.8% (active); in assay [5], 91.8% (active); in assay [6], 89.8% (active).
For `CCOC(=O)C(C)(Cc1ccco1)C(=O)OCC`, the growth inhibition is -16.1% in assay [1]; -10.3% in assay [2]; -5.2% in assay [3]; -33.5% in assay [4]; 14.4% in assay [5]; -12.3% in assay [6].
Regarding `CCN1C(=O)C(N=[N+]=[N-])(c2ccccc2)C(=O)c2ccccc21` (stereo not given), the growth inhibition in assay [1] is 10.5%; in assay [2] it was -8.5%; in assay [3], -16.7%; in assay [4] it was 6.6%; in assay [5] it was 2.45%; in assay [6], 0.65%.
On to `Clc1cnnc2nc[nH]c12`, for which the growth inhibition in assay [1] is -10.8%; in assay [2] it was -7.4%; in assay [3] it was -24.2%; in assay [4] it was -28.1%; in assay [5], -15.8%; in assay [6], -23.2%.
Consider `c1ccn2cncc2c1`, for which the growth inhibition is 17% in assay [1]; 17% in assay [2]; 13.1% in assay [3]; 23.1% in assay [4]; 20.7% in assay [5]; 15.1% in assay [6].
As to `CCC1(C(=O)OC)CCC2C3CCC4CCCCC4(C)C3CCC21C` (stereo not given), the growth inhibition in assay [1] is 4.6%; in assay [2], -8.9%; in assay [3], 9.25%; in assay [4], -3.95%; in assay [5] it was 5.4%; in assay [6] it was 11.1%.
With `CN(C)/C(N)=N/S(=O)(=O)c1ccc(C#N)cc1`, the growth inhibition in assay [1] was 5%; in assay [2], 2.85%; in assay [3] it was -0.25%; in assay [4] it was 6.1%; in assay [5] it was 4.7%; in assay [6], 2.45%.
For `CN(C)CC1CCCCC1O` (stereo not given), the growth inhibition in assay [1] was -4.75%; in assay [2], -5.85%; in assay [3], -5.3%; in assay [4], 25.1%; in assay [5], 1.95%; in assay [6], -7.35%.
In the case of `N#C/C(=C\c1ccco1)C(=O)Nc1ccc(Br)cc1`, the growth inhibition in assay [1] is 27.9%; in assay [2] it was -3.75%; in assay [3], 1.65%; in assay [4], -35.8%; in assay [5] it was 9.1%; in assay [6] it was 23.8%.
For the compound `COC1(OC)OC(c2ccc([N+](=O)[O-])cc2)=C(c2ccc([N+](=O)[O-])cc2)OC1(OC)OC`, the growth inhibition in assay [1] is 56%; in assay [2], 49.9%; in assay [3] it was 38.5%; in assay [4], 57.4%; in assay [5] it was 49%; in assay [6] it was 37.9%.
Regarding `CCCCCCCCCCCCCCCCCCNc1nc(=O)n(C2CC(O)C(COP(=O)(O)O)O2)cc1F` (stereo not given), the growth inhibition in assay [1] was 12.9%; in assay [2] it was 12.6%; in assay [3] it was 16.8%; in assay [4], 17%; in assay [5] it was 9.25%; in assay [6], -23%.
For the compound `CC1CN(c2ccc(Cl)cc2)CC(C)OC(=O)O1` (stereo not given), the growth inhibition is 18.8% in assay [1]; -5.75% in assay [2]; 5.65% in assay [3]; 22.9% in assay [4]; 21.8% in assay [5]; 8.6% in assay [6].
`CCCC1(C)OCC(C)(C)CO1`: the growth inhibition in assay [1] was -1.05%; in assay [2] it was 2.45%; in assay [3], -13.3%; in assay [4], -28.8%; in assay [5], 3.85%; in assay [6], 1.9%.
For the compound `O=C(Nc1ccc(Cl)cc1)Nc1nnc(-c2cccc(-c3nnc(NC(=O)Nc4ccc(Cl)cc4)o3)c2)o1`, the growth inhibition in assay [1] is 39.1%; in assay [2], 34.3%; in assay [3] it was 36.4%; in assay [4], 21.7%; in assay [5] it was -3.5%; in assay [6], 14%.
Consider `COn1nnc2c([N+](=O)[O-])cccc21`, for which the growth inhibition is 18.8% in assay [1]; -6% in assay [2]; -3.15% in assay [3]; -22.9% in assay [4]; -16.4% in assay [5]; 5% in assay [6].
For `Nc1cc(S(=O)(=O)O)cc2ccc(S(=O)(=O)O)cc12`, the growth inhibition in assay [1] was -4.15%; in assay [2] it was 6.75%; in assay [3], -14.6%; in assay [4], -4.35%; in assay [5], -5.65%; in assay [6] it was 3.95%.
Turning to `CCOC(=O)/C=C/C(=O)NNS(=O)(=O)CCC(N)C(=O)O` (stereo not given), the growth inhibition in assay [1] was -6.65%; in assay [2] it was 13.4%; in assay [3], 0.5%; in assay [4], 2.8%; in assay [5] it was 6.8%; in assay [6], 0.45%.

Source of the values: PubChem BioAssay (NCI).
